Source: PubChem BioAssay AID1159580 (chemical genetic matrix, 2015)
“And” between values parts separate entries of the source, which are not always exact repeats. Equal entries are not always repeated. Out of some 5,500 compounds screened, about 2,000 (36%) were called active. About 18% were inconclusive and are not listed. No stated cut-off is given here; in the data, active means normalized growth mostly below about 0.91 (no sharp cut-off); inconclusive means no clear call, values can overlap the other calls; inactive means mostly above about 0.92. This is one part of the list.

Experiment: chemical genetic growth profiling, strain panel (AID 1159580);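 further: tested at 20 µM; growth read once vehicle control cultures reached saturation at 30 °C; 1 = growth at the plate median or of vehicle wells; lower values mean less growth of the strain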
Settings: S. cerevisiae deletion strains, growth OD

Measured: normalized growth

CC(CCC(=O)O)[C@H]1CCC2C3C[C@H](O)[C@@H]4C[C@H](O)CC[C@]4(C)C3CC[C@@]21C (stereo partly specified)
inactive: locus YAL021C, strain ccr4, active compounds read low 0.977 | locus YAL026C, strain drs2, active compounds read low 1.01 | locus YAL030W, strain snc1, active compounds read low 0.984 | locus YBL061C, strain skt5, active compounds read low 0.989 | locus YBR009C, strain hhf1, active compounds read low 0.97 | locus YBR021W, strain FUR4, active compounds read low 1.01 | locus YBR023C, strain chs3, active compounds read low 0.982 | locus YBR171W, strain sec66, active compounds read low 0.996 | locus YBR229C, strain ROT2, active compounds read low 1.02 | locus YBR231C, strain swc5, active compounds read low 1.01 | locus YBR279W, strain paf1, active compounds read low 1 | locus YCL011C, strain gbp2, active compounds read low 0.97 | locus YCL016C, strain dcc1, active compounds read low 0.96 | locus YCL029C, strain bik1, active compounds read low 1.04 | locus YCL069W, strain vba3, active compounds read low 0.985 | locus YCR088W, strain abp1, active compounds read low 0.993 | locus YDL005C, strain med2, active compounds read low 0.973 | locus YDL035C, strain GPR1, active compounds read low 1.04 | locus YDL040C, strain nat1, active compounds read low 0.986 | locus YDL074C, strain BRE1, active compounds read low 1.04 | locus YDL101C, strain DUN1, active compounds read low 1.02 | locus YDL185W, strain tfp1, active compounds read low 1.03 | locus YDL192W, strain arf1, active compounds read low 1.04 | locus YDR001C, strain nth1, active compounds read low 0.976 | locus YDR069C, strain doa4, active compounds read low 0.983 | locus YDR101C, strain arx1, active compounds read low 1.04 | locus YDR137W, strain rgp1, active compounds read low 0.957 | locus YDR159W, strain sac3, active compounds read low 1.05 | locus YDR162C, strain NBP2, active compounds read low 1.01 | locus YDR195W, strain ref2 0.957 | locus YDR297W, strain sur2, active compounds read low 0.988 | locus YDR318W, strain mcm21, active compounds read low 1.02 | locus YDR334W, strain swr1, active compounds read low 0.99 | locus YDR335W, strain msn5, active compounds read low 0.979 | locus YDR388W, active compounds read low 1.02 | locus YDR392W, strain spt3, active compounds read low 0.88 | locus YDR502C, strain sam2, active compounds read low 1.04 | locus YEL003W, strain gim4, active compounds read low 1.01 | locus YEL037C, strain rad23, active compounds read low 0.985 | locus YEL061C, strain CIN8 (second series), active compounds read low 0.987 | locus YEL061C, strain CIN8, active compounds read low 1.02 | locus YER015W, strain faa2, active compounds read low 0.987 | locus YER016W, strain bim1, active compounds read low 0.981 | locus YER110C, active compounds read low 1.03 | locus YER111C, strain swi4, active compounds read low 0.974 | locus YER155C, strain BEM2 (second series), active compounds read low 1 | locus YER155C, strain BEM2, active compounds read low 1.02 | locus YER167W, strain BCK2, active compounds read low 1.04 | locus YFR010W, strain ubp6, active compounds read low 1.01 | locus YGL078C, strain dbp3, active compounds read low 1.02 | locus YGL086W, strain mad1, active compounds read low 1.04 | locus YGL167C, strain pmr1, active compounds read low 0.957 | locus YGL173C, strain kem1, active compounds read low 1 | locus YGL227W, strain vid30, active compounds read low 0.994 | locus YGL240W, strain doc1, active compounds read low 1.02 | locus YGL248W, strain PDE1, active compounds read low 1.02 | locus YGL253W, strain hxk2, active compounds read low 1.02 | locus YGR135W, strain pre9, active compounds read low 1.05 | locus YGR252W, strain gcn5, active compounds read low 1 | locus YHR013C, strain ard1, active compounds read low 0.935 | locus YHR027C, strain rpn1, active compounds read low 0.965 | locus YHR030C, strain SLT2, active compounds read low 1.02 and 1.06 | locus YHR079C, strain IRE1 (second series), active compounds read low 1.02 | locus YHR079C, strain IRE1, active compounds read low 1.04 | locus YHR094C, strain hxt1, active compounds read low 1.02 | locus YHR129C, strain ARP1, active compounds read low 1.03 | locus YHR142W, strain chs7, active compounds read low 0.958 | locus YHR200W, strain rpn10, active compounds read low 1.03 | locus YIL066C, strain RNR3, active compounds read low 1 | locus YIL073C, strain SPO22, active compounds read low 1.1 | locus YIL125W, strain kgd1, active compounds read low 1.03 | locus YIR030C, strain dcg1, active compounds read low 1.02 | locus YJL092W, strain hpr5, active compounds read low 0.99 | locus YJL095W, strain BCK1 (second series), active compounds read low 0.99 | locus YJL095W, strain BCK1, active compounds read low 1.08 and 1.04 | locus YJL115W, strain asf1, active compounds read low 0.977 | locus YJL129C, strain trk1, active compounds read low 0.979 | locus YJL134W, strain LCB3, active compounds read low 1.03 | locus YJL154C, strain vps35, active compounds read low 0.987 | locus YJL164C, strain tpk1, active compounds read low 0.95 | locus YJL166W, strain qcr8, active compounds read low 1 | locus YJL168C, strain set2, active compounds read low 1.03 | locus YJL187C, strain SWE1 (second series), active compounds read low 1.06 | locus YJL187C, strain SWE1, active compounds read low 0.993 | locus YJR043C, strain POL32, active compounds read low 1.04 | locus YJR066W, strain TOR1, active compounds read low 1 | locus YKL009W, strain mrt4, active compounds read low 0.994 | locus YKL068W, active compounds read low 1.01 | locus YKL085W, strain MDH1 (second series), active compounds read low 1.02 | locus YKL085W, strain MDH1, active compounds read low 1.02 | locus YKL160W, strain elf1, active compounds read low 0.948 | locus YKL190W, strain CNB1, active compounds read low 1.07 | locus YKR001C, strain vps1, active compounds read low 1.06 | locus YKR026C, strain gcn3, active compounds read low 0.996 | locus YKR091W, strain srl3, active compounds read low 0.973 | locus YLL001W, strain dnm1, active compounds read low 0.932 | locus YLL026W, active compounds read low 0.986 | locus YLL041C, strain sdh2, active compounds read low 0.984 | locus YLR027C, strain aat2, active compounds read low 1 | locus YLR039C, strain RIC1, active compounds read low 1.08 | locus YLR058C, strain SHM2, active compounds read low 1.02 | locus YLR102C, strain apc9, active compounds read low 1.03 | locus YLR113W, strain HOG1, active compounds read low 1.02 | locus YLR221C, strain rsa3, active compounds read low 1.03 | locus YLR258W, strain gsy2, active compounds read low 0.962 | locus YLR262C, strain YPT6 (second series), active compounds read low 0.984 | locus YLR262C, strain YPT6, active compounds read low 1.17 | locus YLR268W, strain sec22, active compounds read low 1.06 | locus YLR320W, strain mms22, active compounds read low 1.02 | locus YLR330W, strain CHS5, active compounds read low 1.06 | locus YLR342W, strain FKS1 (second series), active compounds read low 1.04 | locus YLR342W, strain FKS1, active compounds read low 0.989 | locus YLR357W, strain rsc2, active compounds read low 1 | locus YLR370C, strain arc18, active compounds read low 0.981 | locus YLR371W, strain rom2, active compounds read low 1.03 | locus YLR384C, strain iki3, active compounds read low 0.964 | locus YLR418C, strain cdc73, active compounds read low 1.05 | locus YML016C, strain PPZ1, active compounds read low 1.02 | locus YML032C, strain rad52, active compounds read low 1.01 | locus YML120C, strain ndi1, active compounds read low 0.96 | locus YML124C, strain tub3, active compounds read low 1.02 | locus YMR058W, strain fet3, active compounds read low 0.997 | locus YMR078C, strain ctf18, active compounds read low 1.03 | locus YMR125W, strain sto1, active compounds read low 0.978 | locus YMR129W, active compounds read low 1.02 | locus YMR205C, strain PFK2, active compounds read low 0.993 | locus YMR223W, strain ubp8, active compounds read low 1.03 | locus YMR231W, strain pep5, active compounds read low 0.993 | locus YMR263W, strain SAP30, active compounds read low 1.04 | locus YMR307W, strain GAS1, active compounds read low 1.1 | locus YNL067W, strain RPL9B, active compounds read low 1.09 | locus YNL071W, strain lat1, active compounds read low 0.991 | locus YNL183C, strain NPR1, active compounds read low 0.999 | locus YNL209W, strain ssb2, active compounds read low 0.978 | locus YNL233W, strain BNI4, active compounds read low 1.08 | locus YNL248C, strain rpa49, active compounds read low 1.03 | locus YNL250W, strain rad50, active compounds read low 1.03 | locus YNL271C, strain bni1, active compounds read low 1.02 | locus YNL298W, strain CLA4, active compounds read low 1 | locus YNL307C, strain MCK1, active compounds read low 1.03 | locus YNL322C, strain KRE1 (second series), active compounds read low 0.982 | locus YNR049C, strain mso1, active compounds read low 0.989 | locus YNR052C, strain pop2, active compounds read low 1.02 | locus YOL012C, strain htz1 0.914 | locus YOL147C, strain pex11, active compounds read low 1.03 | locus YOR001W, strain rrp6, active compounds read low 1.02 | locus YOR061W, strain CKA2, active compounds read low 1.02 | locus YOR069W, strain VPS5, active compounds read low 1.02 | locus YOR070C, strain gyp1, active compounds read low 1.01 | locus YOR080W, strain dia2, active compounds read low 0.995 | locus YOR083W, strain WHI5, active compounds read low 0.948 | locus YOR106W, strain vam3, active compounds read low 0.909 | locus YOR136W, strain idh2, active compounds read low 1.04 | locus YOR144C, strain elg1, active compounds read low 1.02 | locus YOR184W, strain ser1, active compounds read low 1.04 | locus YOR231W, strain MKK1, active compounds read low 1.07 | locus YOR265W, strain rbl2, active compounds read low 0.983 | locus YOR270C, strain vph1, active compounds read low 0.982 | locus YOR290C, strain snf2, active compounds read low 0.927 | locus YOR316C, strain cot1, active compounds read low 1.02 | locus YPL051W, strain arl3, active compounds read low 0.954 | locus YPL055C, strain LGE1, active compounds read low 1.06 | locus YPL078C, strain atp4, active compounds read low 0.936 | locus YPL106C, strain sse1, active compounds read low 0.978 | locus YPL240C, strain hsp82, active compounds read low 0.991 | locus YPL256C, strain CLN2, active compounds read low 1.04 | locus YPR119W, strain clb2, active compounds read low 1.02 | locus YPR141C, strain kar3, active compounds read low 1.03 | locus YPR163C, strain tif3, active compounds read low 1.03 | locus YPR167C, strain met16, active compounds read low 1.02 | strain wtn01, active compounds read low 1.05
